Results filed as inconclusive are left out. Active and inactive are the calls of the source. Rule for the calls: active = hit-call score of the fitted dose curve at least 0.9, where 1 is the maximum; inconclusive = response in the unintended direction; inactive = score below 0.9.
Molecular target: human Thyroid Receptor alpha (THRa1), THRA (gene 7067) (UniProt P10827)
Test: ATG_THRa1_TRANS: Attagene TRANS-FACTORIAL HepG2 Assay for human Thyroid Receptor alpha (THRa1) (AID 2283014)
Experimental: ATG_TRANS is a cell-based, multiplexed-readout assay that uses HepG2, a human liver cell line, with measurements taken at 24 hours after chemical dosing in a 24-well plate.ATG_THRa1_TRANS is one of 30 assay component(s) measured or calculated from the ATG_TRANS assay. It is designed to make measurements of mRNA induction, a form of inducible reporter, as detected with fluorescence intensity signals by Reverse transcription polymerase chain reaction (RT-PCR) and Capillary electrophoresis technology.Data from the assay component ATG_THRa1_TRANS was analyzed into 1 assay endpoint. This assay endpoint, ATG_THRa1_TRANS, was analyzed in the positive analysis fitting direction relative to DMSO as the negative control and baseline of activity. Using a type of inducible reporter, measures of mRNA for gain-of-signal activity can be used to understand the reporter gene at the transcription factor-level as they relate to the gene THRA. Furthermore, this assay endpoint can be referred to as a primary readout, because this assay has produced multiple assay endpoints where this one serves a reporter gene function. To generalize the intended target to other relatable targets, this assay endpoint is annotated to the nuclear receptor intended target family, where the subfamily is non-steroidal.
Human liver HepG2 cells are transiently transfected with multiple reporter transcription units (MRTUs) in 6-well plates using FuGene 6 reagent (Roche; 3 ml FuGene/1 mg DNA). The MRTU constructs are regulated by a cis-regulating element (promoter). […] A major difference between the CIS and TRANS system is that in CIS activities of endogenous TFs are measured, whereas the TRANS assay evaluates changes in activities of exogenous, chimeric NR-Gal4 proteins. […] At the end of 24 hour incubation, total RNA was isolated using TriZol reagent (Invitrogen). The isolated RNA is then reverse-transcribed using oligo(dT) primer and Mo-MLV reverse transcriptase (Invitrogen) with DNAse I (Ambion) treatment for 30 min. The one-tenth of the produced cDNA was amplified by PCR using Taq DNA polymerase (Invitrogen) and two reporter sequence-specific primers. The PCR products were fluorescently labeled by primer extension with 6-arboxyfluorescein (6-FAM) 5'-labeled reporter sequence-specific primer (2 min at 95 C, 20 s at 68 C and 10 min at 72 C) and these products were digested with 5U of HpaI (New England Biolabs) for 2h at 37 C. The fragments were purified using Qiaquick PCR columns (Qiagen), analyzed on an ABI 3130xL genetic analyzer (Applied Biosystems) with peak positions identified by using a set of X-rhodamine (ROX)-labeled MapMarker1000 molecular weight standards (BioVentures). The raw capillary electrophoresis data was processed using Attagraph software (Attagene).

Chain of human Thyroid Receptor alpha (THRa1), THRA (gene 7067) (P10827 whole entry, looked up): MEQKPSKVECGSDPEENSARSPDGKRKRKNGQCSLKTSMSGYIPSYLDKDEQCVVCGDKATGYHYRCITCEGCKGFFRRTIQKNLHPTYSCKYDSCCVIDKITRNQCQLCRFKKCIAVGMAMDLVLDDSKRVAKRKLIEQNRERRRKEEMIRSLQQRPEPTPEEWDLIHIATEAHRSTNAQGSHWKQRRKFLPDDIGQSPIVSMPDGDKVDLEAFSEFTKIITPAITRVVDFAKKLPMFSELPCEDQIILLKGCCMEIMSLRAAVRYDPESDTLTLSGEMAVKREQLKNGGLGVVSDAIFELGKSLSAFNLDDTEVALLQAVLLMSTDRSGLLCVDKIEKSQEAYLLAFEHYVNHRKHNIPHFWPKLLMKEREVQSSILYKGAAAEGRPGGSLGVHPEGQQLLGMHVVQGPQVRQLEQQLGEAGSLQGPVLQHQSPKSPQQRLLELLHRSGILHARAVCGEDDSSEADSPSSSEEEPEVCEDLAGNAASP

outcome, inactive:
CN(C)c1ccc(N=NS(=O)(=O)O)cc1
CC[C@H]1OC(=O)[C@H](C)[C@@H](O[C@H]2C[C@@](C)(OC)[C@@H](O)[C@H](C)O2)[C@H](C)[C@@H](O[C@@H]2O[C@H](C)C[C@H](N(C)C)[C@H]2O)[C@](C)(O)C[C@@H](C)C(=O)[C@H](C)[C@@H](O)[C@]1(C)O
CCOC(=O)COc1ccc2c(c1)CC(NCC(O)c1cccc(Cl)c1)CC2 (stereo not drawn)
Nc1nc2ncc(CNc3ccc(C(=O)N[C@@H](CCC(=O)O)C(=O)O)cc3)nc2c(=O)[nH]1
O=C(O)c1cccc(Oc2ccccc2)c1
O=c1n(CC2CO2)c(=O)n(CC2CO2)c(=O)n1CC1CO1 (stereo not drawn)
CCOC(=O)CC(CC(=O)OCC)(OC(C)=O)C(=O)OCC
CC(C)CCO
CC(C)CC(C)(O)C#CC(C)(O)CC(C)C (stereo not drawn)
CNS(=O)(=O)c1cc(C(=O)N2CCC(CCN3C4CCC3CC(n3c(C)nc5ccccc53)C4)(c3cccc(F)c3)CC2)c(Cl)cc1F (stereo not drawn)
O=C(O)CCN(C1(C(=O)NO)CCCC1)S(=O)(=O)c1ccc(Oc2ccc(F)cc2)cc1
Cn1c(=O)cc(Oc2ccc(F)cc2F)c2cnc(NCC(C)(C)O)nc21
On1ccccc1=S
CC(C)(O)c1coc(S(=O)(=O)NC(=O)Nc2c3c(cc4c2CCC4)CCC3)c1
C1N2CN3CN1CN(C2)C3
CCCN(C1CCN(C(=O)C2CCNCC2)CC1)[C@@H]1CCc2ccc(OC)cc2C1
CCOCCOCCOCCO
COCCOCCOCCOC
O=P(OC(CCl)CCl)(OC(CCl)CCl)OC(CCl)CCl
O=C(OC[C@H]1O[C@@H](OC(=O)c2cc(O)c(O)c(OC(=O)c3cc(O)c(O)c(O)c3)c2)[C@H](OC(=O)c2cc(O)c(O)c(OC(=O)c3cc(O)c(O)c(O)c3)c2)[C@@H](OC(=O)c2cc(O)c(O)c(OC(=O)c3cc(O)c(O)c(O)c3)c2)[C@@H]1OC(=O)c1cc(O)c(O)c(OC(=O)c2cc(O)c(O)c(O)c2)c1)c1cc(O)c(O)c(OC(=O)c2cc(O)c(O)c(O)c2)c1
CCOc1cccc(-n2cc(C(=O)N3CCN(c4cc(C(=O)O)c5ccccc5c4)CC3)nc2-c2ccc(C)cc2)c1
COc1cccc(-c2ccc(/C=C\CN3CCCCCC3)cc2Cl)c1
CNCc1ccc(NC(=O)c2c[nH]c3c2C(=O)CCC3)cc1
CCCCC(CC)COC(=O)c1ccc(C(=O)OCC(CC)CCCC)cc1 (stereo not drawn)
O=C1CCC(N2C(=O)c3ccccc3C2=O)C(=O)N1 (stereo not drawn)
Oc1ccc2c(c1)-c1ccccc1C2
Nc1cccc(N)c1
CN(C)c1ccc(Cc2ccc(N(C)C)cc2)cc1
C[C@](N)(Cc1ccc(O)c(O)c1)C(=O)O
O=C(NS(=O)(=O)/C=C/c1ccccc1)c1ccc(F)cc1Cl
Cc1[nH]cnc1C[C@H]1CCc2c(C)c3ccccc3n2C1=O
CCNc1ccccc1

AC50, active:
Cn1cnc([N+](=O)[O-])c1Sc1ncnc2nc[nH]c12 27.2 µM
